PubChem BioAssay (NCATS)
Where “and” joins values, the source holds several entries; their conditions need not be identical. Equal values may be shown once. Results filed as inconclusive are left out. A call without a number means that no potency is given here. Calls of active or inactive are those of the source. Unless noted, calls follow the shape of the dose curve; as a rule, active = well fitted curve in the direction sought with a large enough effect; inconclusive = small, poorly fitted or top-dose-only effect, or another doubt; inactive = no such curve, though single readings can be large; an effect the other way counts as inactive or inconclusive.

What was measured:
[1] = Counterscreen qHTS for small molecule stabilizers of the endoplasmic reticulum resident proteome: GLuc-NoTag assay (AID 1508627); conditions: Gaussia luciferase NoTag secretion counterscreen, luminescence, thapsigargin 100 nM for final 4 h; series mostly up to 76.4 µM; also: potency is read from the fitted curve at half-maximal effect;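 as to activity change, negative = inhibition: SH-SY5Y cells given compound then 100 nM thapsigargin to empty ER calcium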
Summary of the method: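 SH-SY5Y cells stably expressing constitutively secreted GLuc (no SERCaMP tag) were pre-incubated 5 h, treated with compound for 19 h, then 100 nM thapsigargin for 4 h at 37C; medium GLuc read by coelenterazine luminescence.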

[2] = Confirmatory qHTS for small molecule stabilizers of the endoplasmic reticulum resident proteome: Secreted ER Calcium Modulated Protein (SERCaMP) assay (AID 1508628); conditions: SERCaMP secreted luciferase ER calcium/proteostasis reporter; series mostly up to 76.3 µM; also: nearly all actives have a fitted effect of over 40% in size
Summary of the method: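 SH-SY5Y cells stably expressing GLuc-SERCaMP, treated 16 h with compound (primary 1.53, 7.67, 38.3 uM; confirmation 11 concentrations, up to 76.6 uM), then 100 nM thapsigargin for 4 h. Secreted Gaussia luciferase in medium read by coelenterazine luminescence.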

[3] = Primary qHTS for inhibitors of nuclear receptor binding SET domain protein 2 (NSD2) in an isogenic RCH-ACV NSD2 p.E1099K mutant (9B) (AID 1645876); conditions: RCH-ACV NSD2 E1099K (9B) viability, CellTiter-Glo, 72 h; series mostly up to 44.9 µM; also: nearly all actives have a fitted effect of over 70% in size; also: potency is read from the fitted curve at half-maximal effect
[4] = Cell Viability qHTS for small molecule stabilizers of the endoplasmic reticulum resident proteome (AID 1508629); conditions: cell viability counter-screen, 100 nM thapsigargin for final 4 h;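 also: human SH-SY5Y neuroblastoma cells carrying the GLuc-SERCaMP reporter; compound exposure about 46 h in total before the viability read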
[5] = A High-Content qHTS Against Drug Library for the Identification of Small Molecules that Inhibit DYT1 Early Onset Primary Dystonia-Associated Cell Pathology (AID 1645839; calls by dose curve); conditions: HEK293 Flp-In EGFP-delE TorsinA, punctate imaging, 48 h; series mostly up to 46.1 µM
Summary of the method: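 Readout: %pathology, the punctate EGFP-TorsinA distribution from imaging, as the primary channel and cell count as the toxicity counterscreen. HEK293 Flp-In cells expressing delE TorsinA were induced with tetracycline and treated with compound for 48 h.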

[6] = target: Cytochrome P450 2D6 (Homo sapiens) (UniProt P10635); experiment: Cytochrome P450 family 2 subfamily D member 6 (CYP2D6) small molecule antagonists: luciferase biochemical (cell-free) qHTS assay (AID 1645840; active = well fitted curve in the direction sought with a large enough effect in the repeat runs; an effect the other way counts as inactive or inconclusive; also: nearly all actives have a fitted effect of over 55% in size; also: potency is read from the fitted curve at half-maximal effect); conditions: P450-Glo CYP2D6 enzyme, luciferin luminescence, 1 h; series mostly up to 57.4 µM
Sequence of Cytochrome P450 2D6 (Homo sapiens) (P10635 whole entry, looked up): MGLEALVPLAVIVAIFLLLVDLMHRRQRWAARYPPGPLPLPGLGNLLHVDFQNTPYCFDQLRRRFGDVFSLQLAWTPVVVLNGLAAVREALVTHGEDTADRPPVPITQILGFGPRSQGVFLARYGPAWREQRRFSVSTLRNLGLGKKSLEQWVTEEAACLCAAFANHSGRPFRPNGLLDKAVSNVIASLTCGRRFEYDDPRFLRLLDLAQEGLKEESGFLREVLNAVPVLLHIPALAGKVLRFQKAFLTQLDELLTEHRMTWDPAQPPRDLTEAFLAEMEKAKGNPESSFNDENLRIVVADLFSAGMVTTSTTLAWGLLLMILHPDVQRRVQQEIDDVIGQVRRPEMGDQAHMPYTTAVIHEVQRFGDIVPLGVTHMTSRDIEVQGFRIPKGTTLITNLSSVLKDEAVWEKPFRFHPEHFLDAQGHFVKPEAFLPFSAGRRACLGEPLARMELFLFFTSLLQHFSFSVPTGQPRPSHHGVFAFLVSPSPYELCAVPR
Summary of the method: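 P450-Glo luminescent screen: recombinant CYP2D6 enzyme–proluciferin substrate mix preincubated with compound 10 min at room temperature, then NADPH regeneration added for 1 h at room temperature. Detection reagent added for 20 min; luciferin light read as relative luminescence units.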

[7] = Primary qHTS for inhibitors of nuclear receptor binding SET domain protein 2 (NSD2) in an RCH-ACV wild type WT cells (2C) (AID 1645877); conditions: RCH-ACV (leukaemia line) NSD2 WT (2C) viability, CellTiter-Glo, 72 h; series mostly up to 44.9 µM; also: nearly all actives have a fitted effect of over 70% in size; also: potency is read from the fitted curve at half-maximal effect
[8] = Primary qHTS for small molecule stabilizers of the endoplasmic reticulum resident proteome: Secreted ER Calcium Modulated Protein (SERCaMP) assay (AID 1508630); conditions: SH-SY5Y GLuc-SERCaMP (Gaussia luciferase released on ER calcium loss) secretion, thapsigargin, luminescence; series mostly up to 38.4 µM
Summary of the method: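 GLuc-SERCaMP-expressing SH-SY5Y cells, pretreated 16 h with compound, are challenged with thapsigargin to empty ER calcium stores; after 4 h, coelenterazine is added directly to the medium and luminescence is imaged.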

[9] = target: Cytochrome P450 2C9 (Homo sapiens) (UniProt P11712); experiment: Cytochrome P450 family 2 subfamily C member 9 (CYP2C9) small molecule antagonists: luciferase biochemical (cell-free) qHTS assay (AID 1645842; active = well fitted curve in the direction sought with a large enough effect in the repeat runs; an effect the other way counts as inactive or inconclusive; also: nearly all actives have a fitted effect of over 55% in size; also: potency is read from the fitted curve at half-maximal effect); conditions: P450-Glo CYP2C9 enzyme assay, luciferin luminescence; series mostly up to 57.4 µM
Sequence of Cytochrome P450 2C9 (Homo sapiens) (P11712 whole entry, looked up): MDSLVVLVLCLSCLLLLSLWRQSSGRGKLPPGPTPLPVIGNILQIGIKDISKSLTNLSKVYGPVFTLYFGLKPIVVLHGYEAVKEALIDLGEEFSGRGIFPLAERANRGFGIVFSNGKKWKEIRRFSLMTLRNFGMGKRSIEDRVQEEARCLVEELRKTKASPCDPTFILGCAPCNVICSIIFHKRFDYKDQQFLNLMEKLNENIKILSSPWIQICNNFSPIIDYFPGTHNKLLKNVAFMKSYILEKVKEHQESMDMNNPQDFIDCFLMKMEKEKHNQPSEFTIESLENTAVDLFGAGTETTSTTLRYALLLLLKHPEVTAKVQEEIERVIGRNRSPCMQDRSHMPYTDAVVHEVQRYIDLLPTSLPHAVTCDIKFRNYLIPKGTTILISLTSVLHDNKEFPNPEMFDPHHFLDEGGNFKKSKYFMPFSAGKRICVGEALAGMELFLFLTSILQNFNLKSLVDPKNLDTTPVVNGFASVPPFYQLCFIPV
Summary of the method: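 Luminescence, after 20 min with luciferin detection reagent, reflected CYP2C9 turnover during a 1 h NADPH-driven reaction at 37C. Enzyme-substrate mix contained 0.4% bovine serum albumin and was preincubated with compound 10 min at room temperature.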

[10] = target: N-terminal Xaa-Pro-Lys N-methyltransferase 1 (Homo sapiens) (UniProt Q9BV86); experiment: Confirmatory qHTS for Inhibitors of N-terminal methyltransferase 1 (NTMT1): MTaseGlo Assay (AID 1645874); conditions: NTMT1 enzyme, MTase-Glo SAH luminescence; series mostly up to 100 µM; also: potency is read from the fitted curve at half-maximal effect; nearly all actives have a fitted effect of over 65% in size
Sequence of N-terminal Xaa-Pro-Lys N-methyltransferase 1 (Homo sapiens) (Q9BV86 whole entry, looked up): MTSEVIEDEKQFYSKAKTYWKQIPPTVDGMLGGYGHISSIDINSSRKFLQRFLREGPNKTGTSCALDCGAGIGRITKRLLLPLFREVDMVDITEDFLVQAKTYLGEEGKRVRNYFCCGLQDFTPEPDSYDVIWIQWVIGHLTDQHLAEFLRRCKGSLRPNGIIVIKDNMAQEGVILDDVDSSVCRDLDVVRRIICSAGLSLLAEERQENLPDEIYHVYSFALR
Summary of the method: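 Luminescent MTase-Glo read-out of SAH. 125 nM NTMT1, 100 uM SAM, 1 uM SPKRIA substrate, 30 min RT reaction after 15 min compound preincubation. Normalized to no-enzyme and DMSO controls; Hill fit.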

[11] = target: Catechol O-methyltransferase (Homo sapiens) (UniProt P21964); experiment: Confirmatory Screen for Target Class Profiling of Small Molecule Inhibitors of Methyltransferases (AID 1745852; calls by dose curve; also: potency is read from the fitted curve at half-maximal effect); conditions: MTase-Glo luminescence, SAH detection, recombinant enzyme; measured here: COMT max response; stronger effect = lower value
Sequence of Catechol O-methyltransferase (Homo sapiens) (P21964 whole entry, looked up): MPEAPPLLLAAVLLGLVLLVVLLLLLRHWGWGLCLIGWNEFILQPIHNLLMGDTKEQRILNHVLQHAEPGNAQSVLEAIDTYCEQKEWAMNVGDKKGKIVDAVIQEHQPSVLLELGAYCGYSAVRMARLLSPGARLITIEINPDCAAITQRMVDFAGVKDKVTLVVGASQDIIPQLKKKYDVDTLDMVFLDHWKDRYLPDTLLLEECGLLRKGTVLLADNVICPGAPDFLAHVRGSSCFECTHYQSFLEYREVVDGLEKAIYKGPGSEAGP

[12] = target: Guanidinoacetate N-methyltransferase (Homo sapiens) (UniProt Q14353); experiment: as above; conditions: MTase-Glo luminescence, SAH detection, recombinant enzyme; activity change, negative = inhibition: at 57.3 µM (top of the series) unless noted

In the case of COc1cc(C(C)C)c2c(c1)S(=O)(=O)N(COc1cc(=O)n3cccc(OCCN4CCCCC4)c3n1)C2=O, the Potency [1] is reported as 39.8 µM (active), the outcome [2] is reported as “inactive” and the Potency [3] is reported as 14.8 µM (active).

For CC(=O)SC[C@@H](C)C(=O)N1CCC[C@H]1C(=O)N[C@@H](Cc1ccccc1)C(=O)O, the Potency [1] was “inactive”, the outcome [2] was “inactive” and the max response [4] was 10.6% (inactive). The Potency [5] was “inactive”, the Potency [6] was “inactive” and the Potency [3] was “inactive”. For the same compound, the Potency [7] was “inactive”.

In the case of Cc1cc(Nc2cc(CN3CCOCC3)c3nc(C)c(Cc4ccc(Cl)cc4F)n3n2)n[nH]1, the Potency [8] is reported as “inactive”, the Potency [6] is reported as 23.9 µM (active) and the Potency [9] is reported as 12 µM (active). For the same compound, the Potency [10] was 20.5 µM (active), the Potency [3] was 3.26 µM (active) and 1.86 µM (active) and the Potency [7] was 2.59 µM (active) and 1.18 µM (active).

In the case of COC(=O)C[C@](O)(CCCC(C)(C)O)C(=O)O[C@@H]1C(OC)=C[C@]23CCCN2CCc2cc4c(cc2[C@H]13)OCO4, the Potency [8] is reported as “inactive”.

In the case of Cc1ccc(C(=O)Nc2ccc(CN3CCN(C)CC3)c(C(F)(F)F)c2)cc1C#Cc1cnc2cccnn12, the Potency [8] is reported as “inactive”, the Potency [6] is reported as 16.9 µM (active) and the Potency [9] is reported as 12 µM (active). The Potency [3] was 29 nM (active) and 186 nM (active) and the Potency [7] was 91.6 nM (active) and 209 nM (active).

In the case of O=C(Nc1ncc(-c2cc(C(F)F)nn2-c2c(Cl)cccc2Cl)s1)C1CC1, the Potency [8] is reported as “inactive”, the Potency [6] is reported as 10.7 µM (active) and the Potency [9] is reported as 6.74 µM (active). For the same compound, the Potency [3] was 0.934 µM (active).

In the case of C#Cc1cccc(Nc2ncnc3cc(OC)c(OCCCCCCC(=O)NO)cc23)c1, the Potency [8] is reported as “inactive”, the Potency [6] is reported as 4.77 µM (active) and the Potency [9] is reported as 10.7 µM (active). For the same compound, the Potency [10] was 31.2 µM (active) and the Potency [3] was 515 nM (active) and 590 nM (active).

With Cc1ccc(C(=O)Nc2cccc(C(F)(F)F)c2)cc1-c1ccc2nc(NCCN3CCOCC3)ncc2c1 the Potency [8] was “inactive”, the Potency [6] was 12 µM (active) and the Potency [9] was 1.69 µM (active). The Potency [3] was 1.45 µM (active) and 2.63 µM (active).

For CCCNC(=O)Nc1ccc(Oc2ncnc3cc(OC)c(OC)cc23)cc1Cl, the Potency [8] was “inactive” and the Potency [6] was “inactive”.

For NC(=O)c1c(OCc2c(F)cc(Br)cc2F)nsc1NC(=O)NCCCCN1CCCC1, the Potency [8] was “inactive”, the Potency [6] was 10.7 µM (active) and the Potency [9] was 16.9 µM (active). The Potency [3] was 10.5 µM (active) and the Potency [7] was 7.42 µM (active).

With CCCn1c(=O)c2[nH]c(-c3cnn(Cc4cccc(C(F)(F)F)c4)c3)nc2n(CC)c1=O the Potency [8] was “inactive”, the Potency [6] was “inactive” and the Potency [9] was “inactive”. For the same compound, the Potency [3] was “inactive” and the Potency [7] was “inactive”.

With C=CC(=O)Nc1cccc(Oc2nc(Nc3ccc(N4CCN(C)CC4)cc3OC)ncc2Cl)c1 the Potency [8] was “inactive”, the Potency [6] was 23.9 µM (active) and the Potency [9] was 13.5 µM (active). The Potency [3] was 5.15 µM (active) and 8.33 µM (active) and the Potency [7] was 5.15 µM (active) and 8.33 µM (active).

With Cc1ccc2nc(NC(=O)CSc3nc4c(c(=O)n3-c3ccccc3)SCC4)sc2c1 the Potency [8] was “inactive”, the Potency [6] was “inactive” and the Potency [9] was “inactive”. The Potency [3] was “inactive” and the Potency [7] was “inactive”.

For COc1ccc(-n2nc(C(N)=O)c3c2C(=O)N(c2ccc(N4CCCCC4=O)cc2)CC3)cc1, the Potency [8] was “inactive”, the Potency [6] was “inactive” and the Potency [9] was “inactive”. For the same compound, the Potency [3] was “inactive”.

In the case of O=C(Nc1cn[nH]c1-c1nc2ccc(CN3CCOCC3)cc2[nH]1)NC1CC1, the Potency [8] is reported as “inactive”, the Potency [6] is reported as “inactive” and the Potency [9] is reported as “inactive”. The Potency [3] was 325 nM (active) and 366 nM (active) and 166 nM (active).

In the case of Cn1cncc1[C@@](N)(c1ccc(Cl)cc1)c1ccc2c(c1)c(-c1cccc(Cl)c1)cc(=O)n2C, the Potency [8] is reported as “inactive”, the Potency [6] is reported as 16.9 µM (active) and the Potency [9] is reported as 0.169 µM (active). For the same compound, the Potency [3] was “inactive” and the Potency [7] was “inactive”.

In the case of Nc1ccn([C@@H]2CS[C@H](CO)O2)c(=O)n1, the Potency [8] is reported as “inactive”, the Potency [6] is reported as “inactive” and the Potency [9] is reported as “inactive”. For the same compound, the Potency [3] was “inactive” and the Potency [7] was “inactive”.

For Cc1nc2ccc(CN(C)c3ccc(C(=O)N[C@@H](CCC(=O)O)C(=O)O)s3)cc2c(=O)[nH]1, the Potency [8] was “inactive”, the Potency [5] was “inactive” and the Potency [6] was “inactive”. The Potency [9] was “inactive”, the Potency [3] was 53.1 nM (active) and 33.2 nM (active) and the Potency [7] was 59.6 nM (active) and 23.5 nM (active).

In the case of O=C(Nc1nc2cccc(-c3ccc(CN4CCS(=O)(=O)CC4)cc3)n2n1)C1CC1, the Potency [8] is reported as “inactive”, the Potency [6] is reported as “inactive” and the Potency [9] is reported as “inactive”. For the same compound, the Potency [3] was 14.5 µM (active) and 14.8 µM (active).

With CC(C)c1nn(-c2c(Cl)cccc2Cl)c2nc(Cc3ccc(OCCO)cc3)[nH]c(=O)c12 the Potency [8] was “inactive”, the Potency [6] was “inactive” and the Potency [9] was 5.35 µM (active). The Potency [3] was 45.9 nM (active) and 46.8 nM (active).

In the case of OCCCNc1cc(-c2ccnc(Nc3cccc(Cl)c3)n2)ccn1, the Potency [8] is reported as “inactive”, the Potency [6] is reported as 13.5 µM (active) and the Potency [9] is reported as 10.7 µM (active). For the same compound, the Potency [10] was 22.4 µM (active), the Potency [3] was 29 nM (active) and 52.5 nM (active) and the Potency [7] was 51.7 nM (active) and 33.2 nM (active). For the same compound, the activity [11] was -80.2% and the Potency [12] was 10.8 µM (active).
